Experimental data from PubChem BioAssay (NCI).
About 83,000 compounds went through this panel and 20% of them were active in at least one assay; those are over-represented in the sample as a whole.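 A percent growth of 40 corresponds to 60% growth inhibition; 0 means no net growth; -100 means all cells died. Active threshold: below 10.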 A number with no mark means an inactive call. Calls of active or inactive are those of the source.

Tests used:
Experiment in all cases: NCI-60 one-dose screen, 48 h (100 = growth as untreated, 0 = no growth, -100 = all killed)
Details in all cases: 10 µM unless noted
[1] = system: NCI-H23 lung
[2] = system: NCI-H226 lung
[3] = system: NCI-H322M lung
[4] = system: HOP-62 NSCLC
[5] = system: NCI-H460 lung
[6] = system: HOP-92 NSCLC
[7] = system: NCI-H522 lung
[8] = system: A549/ATCC NSCLC
[9] = system: 786-0 renal
[10] = system: COLO 205 colon

| SMILES | growth [1] | growth [2] | growth [3] | growth [4] | growth [5] | growth [6] | growth [7] | growth [8] | growth [9] | growth [10] |
| --- | --- | --- | --- | --- | --- | --- | --- | --- | --- | --- |
| O=C1N=c2cc3c(cc2=C/C1=C/c1sc(=S)n(CCc2ccc(O)cc2)c1O)OCCO3 | 71.2% | 93.5% | 95.9% | 97% | 83.8% | 56.7% | 37.3% | 99.1% | 80.5% | 75.6% |
| COc1cccc(-c2nc3sccn3c2-c2ccnc(NCCNS(=O)(=O)c3cccc(F)c3)c2)c1 | 33.7% | 22.9% | 73.2% | 55.3% | 28.8% | 18.3% | 40.9% | 27.2% | 48.1% | 25.8% |
| COc1ccc(-c2c(N)n[nH]c2-c2ccc(Cl)cc2O)cc1OC | 83.2% | 79.8% | 92.4% | 91.5% | 94.5% | 69.2% | 84.3% | 92.9% | 86.6% | 113% |
| CN(C)CC1C(=O)O[C@H]2[C@H]1CC/C(COC(=O)c1cc3ccccc3[nH]1)=C\CC[C@@]1(C)O[C@@H]21 (stereo not given in full) | 18.5% | 23.8% | 86.7% | 43.4% | 17.6% | -63.8% (active) | -91.2% (active) | 11.5% | -81.6% (active) | -63.9% (active) |
| Nc1ccc2c(c1)c(N)nn2C(=O)Nc1ccc(Cc2ccccc2)cc1 | 82.1% | 72.5% | 81.2% | 82.7% | 44.5% | 98.2% | 88.3% | 52.3% | 84.3% | 107% |
| Fc1c[c-]c(-c2ccccn2)c(F)c1.[CH3-].[Pt+2].c1ccc(P(C[PH+](c2ccccc2)c2ccccc2)c2ccccc2)cc1 | -51.1% (active) | 3.56% (active) | 2.51% (active) | 0.563% (active) | -68.8% (active) | -80.7% (active) | -24% (active) | -0.672% (active) | -52.5% (active) | -29.9% (active) |
| O=C(CCc1nnc(CN(c2ccccc2)c2ccccc2)o1)c1nc2ccccc2[nH]1 | 85.1% | 107% | 84.4% | 89.1% | 99.6% | 60.6% | 73.9% | 94.7% | 100% | 102% |
| CCN(CC)c1ccc(C(=O)c2ccc(N(CC)CC)cc2)cc1 | 3.77% (active) | 48.5% | 54.7% | 29.2% | 6.72% (active) | 51.2% | 3.66% (active) | 31.9% | 4.16% (active) | -29% (active) |
| CC(C)CCC[C@@H](C)[C@H]1CC[C@H]2[C@@H](Nc3ccc(O)cc3)CCC[C@]12C | 84.2% | 105% | 105% | 108% | 104% | 136% | -42.6% (active) | 95.5% | 109% | 95.5% |
| Cc1nn(-c2ccccc2)c2nc3c(c(-c4ccc(Cl)cc4)c12)CNC1(CCSCC1)N3 | 97.4% | 81.2% | 100% | 93.6% | 99.6% | 74.1% | 110% | 87% | 105% | 94.5% |
| COc1ccc(/C=C/c2c(C(=O)/C=C/c3cccs3)c(C)nc3ccccc23)cc1 | 67.3% | 76% | 89.7% | 93.2% | 83.6% | 42.7% | 62.6% | 92.5% | 90.6% | 78.4% |
| CCc1ccccc1-n1c(N)c(C#N)c(-c2ccc(N(C)C)cc2)c(C#N)c1=O | 96.2% | 98.6% | 86.3% | 106% | 96.4% | 68.3% | 93.7% | 98.9% | 93.9% | 114% |
| Nc1cc2c3c(cccc3c1)C(=O)N(CCN1CCCC1)C2=O | 39.5% | -7.42% (active) | 54.5% | 44.4% | 2.15% (active) | 27.5% | 29.3% | 14.8% | 46.4% | 14% |
| O=c1ssc(Cl)c1-c1ccccc1 | 99.5% | 99.1% | 105% | 98.1% | 99% | 72.5% | 112% | 106% | 107% | 85.1% |
| CNC(=O)c1cc(Oc2cccc3nc(Nc4ccc(F)c(Cl)c4)ccc23)ccn1 | 70% | 46.9% | 76.6% | 50.5% | 62.5% | 77.9% | 40% | 42.1% | 42.6% | 43.7% |
| CN1CCN(CC(=O)Nc2nc(-c3cccc(NS(=O)(=O)c4cccc5c(N(C)C)cccc45)c3)cs2)CC1 | 57.6% | 75.2% | 105% | 85.9% | 55.7% | 57.6% | 67.7% | 72.5% | 79.5% | 76.9% |
| N#Cc1c(N2CCNCC2)nc2sc3cc(Cl)c(Cl)cc3n2c1=N | 96.9% | 95.2% | 107% | 98.7% | 97.8% | 93.6% | 67.3% | 108% | 105% | 132% |
| O=C1/C(=C/c2ccc(Br)cc2)C=C(c2ccccc2)N1CCc1ccccc1 | 40% | -1.06% (active) | 54.3% | -56.9% (active) | 25.6% | -13.9% (active) | 31.2% | 8.19% (active) | -8.73% (active) | 30.4% |
| COc1cc(C2CC(c3ccc(Nc4ccnc5cc(Cl)ccc45)cc3)=NN2C=O)cc(OC)c1OC (stereo not given) | 89.2% | 102% | 107% | 84.4% | 57.2% | -3.68% (active) | 71.7% | 72.4% | 63.8% | 95.6% |
| Nc1n[nH]c(-c2cc(Cl)ccc2O)c1-c1ccccc1 | 71.4% | 70.5% | 82.9% | 83.6% | 102% | 73.1% | 81.8% | 82.3% | 92.7% | 101% |
| CCOP(=O)(OCC)C1CP(=O)(c2ccccc2)CC(C)=C1Cl (stereo not given) | 91.7% | 99.3% | 97.7% | 97.1% | 113% | 93.1% | 65.3% | 87.5% | 87.8% | 109% |
| N#Cc1c(N)nn(C(=O)c2ccc(NC(=O)c3ccccn3)cc2)c1-c1ccc(Cl)cc1 | 20% | 20.1% | 22.2% | -18.4% (active) | 15.9% | 7.04% (active) | 36.3% | 35.4% | 9.76% (active) | 1.15% (active) |
| O=C(CC(SCc1ccccc1)c1ccccc1)c1ccccc1 (stereo not given) | 84.6% | 87.6% | 97.1% | 91.7% | 103% | 80.1% | 111% | 101% | 84% | 94.3% |
| O=C1Nc2ccc(F)cc2C12Nc1cc(Cl)ccc1S2 (stereo not given) | 80.1% | 108% | 84.6% | 111% | 89.5% | -5.66% (active) | 90.9% | 94.9% | 105% | 112% |
| Cc1cc(NCc2cc(Nc3ccnc4cc(Cl)ccc34)ccc2F)nc(N2CCN(C)CC2)n1 | 39.3% | 64.1% | 33.8% | 6.67% (active) | -45.3% (active) | 45.4% | -30.8% (active) | 23% | -69.7% (active) | -73.4% (active) |
| Cn1c2c(c3ccc(Cl)c(Cl)c31)C(C#N)C1(CCNCC1)NC2=O (stereo not given) | 72.6% | 44.1% | 55.3% | 23.8% | 18.3% | 21.9% | 47.3% | 31.2% | 54.5% | -76.6% (active) |
| C=CCSc1nc2ccccc2cc1/C=N/O | 81.9% | 77.8% | 81.4% | 77.1% | 90.4% | 58.2% | 76.4% | 92.5% | 100% | 94.1% |
